Source: PubChem BioAssay
Pf growth 48h: P. falciparum growth inhibition at 48 hours (one generation) | 5.9% of 310,000 active | P. falciparum luciferase growth in erythrocytes, 48 h | AID 504832 | Potency, µM (top dose mostly 28.7 µM), hits mostly inhibitors
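Compounds are pin-transferred into medium, infected erythrocytes (2% hematocrit, 0.1% parasitemia final) are added, and plates sit one parasite generation at 37 C in 5% CO2. Detection reagent is then added and luminescence measured.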
Cycloheximide cs: counter-screen hit for Shiga toxin inhibitors, cycloheximide; cell reporter, cycloheximide protein synthesis inhibition counterscreen; max response, %; 12% of 300,000 active; in the data active = max response mostly above about 13%, no sharp cut-off; inactive = mostly below about 14%; note: read at 38.3 µM for the half of the compounds with a filed dose
Pf growth 96h: P. falciparum growth inhibition at 96 hour, primary screen for plastid delayed-death inhibitors | P. falciparum luciferase reporter growth, 96 h | Potency, µM (top dose mostly 28.7 µM), hits mostly inhibitors | 6.9% of 320,000 active | AID 504834
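Erythrocytes infected with luciferase-expressing P. falciparum were dispensed at 2% hematocrit and 0.05% parasitemia (final), then incubated with compounds 96 hours at 37 C in 5% CO2. Luminescence after detection reagent addition reported growth.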
Shiga inhibitor: Shiga toxin inhibition. Vero cells, Shiga toxin protein synthesis inhibition reporter. AID 2315. inhibition, % at 38.7 µM. 9.2% of 290,000 active; in the data active = inhibition mostly above about 28%, no sharp cut-off; inactive = mostly below about 43%
NS1 function inh: influenza NS1 inhibition; Potency, µM (series often up to 46.1 µM); 0.4% of 270,000 active; calls by dose curve; note: actives are rising curves; nearly all actives have a fitted effect of over 50% in size
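A cell-based growth assay was used: compounds that relieve NS1-induced slow growth of budding yeast raise OD600. Assay medium was yeast nitrogen base with ammonium sulphate and -URA supplement, pH 6.0, with 2% galactose.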
Sm TGR inh: inhibitors of Schistosoma mansoni thioredoxin glutathione reductase | Q962Y6 | Potency, µM (highest dose often 114 µM), usual class: inhibitors | purified TGR, DTNB reduction, TNB absorbance 405 nm | 3% of 360,000 active; note: nearly all actives have a fitted effect of over 60% in size
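TGR 20 nM + NADPH 100 uM (dispensed conc.), cpd preinc 15 min RT; start with NADPH (500 uM addition) then DTNB (15 mM addition). Kinetic TNB absorbance, 405 nm filter. Four-parameter Hill fit across titration.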
Hits are given with their value; – = inactive; ? = inconclusive; · = not tested or not shown; [ ] = another dose, or the depositor's remark. Compounds with a hit are over-represented: about 21% of the library has one in this group of screens. Unless noted, calls come from the whole dose curve; as a rule, active = well fitted curve in the direction sought with a large enough effect; inconclusive = small, poorly fitted or top-dose-only effect, or another doubt; inactive = no such curve, though single readings can be large; an effect the other way counts as inactive or inconclusive.

SMILES	Pf growth 48h	Cycloheximide cs	Pf growth 96h	Shiga inhibitor	NS1 function inh	Sm TGR inh
Cc1ccc2cccc(NC(=O)COc3ccccc3[N+](=O)[O-])c2n1	·	·	·	·	·	–
CNc1c([N+](=O)[O-])cnn1-c1ccccc1Cl	–	15	–	–	–	–
CCCSc1ncc(Cl)c(C(=O)NCc2ccc(C)cc2)n1	·	·	·	·	·	–
CC(C)C[C@H](NC(=O)c1nc[nH]c1C(=O)NC1CCN(C(=O)OC(C)(C)C)CC1)C(=O)OC(C)(C)C	1.47µM	–	2.33µM	–	–	–
c1ccc(C(c2ccccc2)N2CCN(Cc3nnnn3C3CCCC3)CC2)cc1	?	–	–	–	–	?
Cc1ccc(OCC(=O)N2N=C(C(F)(F)F)CC2(O)C(C)(C)C)cc1C (stereo not drawn)	·	–	?	–	–	–
COc1ccc(C(=O)Nc2nnc(C)s2)cc1	·	·	·	·	·	–
O=[N+]([O-])c1cc(Cl)ccc1NCCc1ccccn1	–	18	–	57	–	–
Cc1ccccc1CSCc1nc(N)nc(Nc2ccccc2C)n1	–	49	–	85	·	–
COc1ccc([C@@H]2CC=C(C(=O)O)[C@H](c3ccc(F)cc3)N2S(=O)(=O)c2ccc(C)cc2)cc1OC	?	·	10µM	·	·	–
CC(=NC1CC1)c1c(-c2ccccc2)[nH]n(-c2nc3ccccc3s2)c1=O	·	–	–	–	–	–
CN1CCC2(CC1)N=C(c1ccc(F)cc1)C(=S)N2	–	–	?	–	·	–
CN(CC(=O)Nc1ccccc1Cl)S(=O)(=O)c1ccc(C(=O)N2CCOCC2)s1	·	·	·	·	·	–
COCC(C)NS(=O)(=O)c1ccccc1 (stereo not drawn)	–	–	–	–	–	·
CC(=O)c1ccc(S(=O)(=O)N(C)CC(=O)NCC2CCCCC2)cc1	–	–	–	53	–	–
Nc1ccc2oc(-c3ccc4nc[nH]c4c3)nc2c1	–	16	?	–	–	–
Cc1ccc(O)c(NC(=O)CCC2CCCCC2)c1	?	34	13µM	138	–	–
Cc1ccc(NC(=O)c2ccc3ccccc3n2)cc1S(=O)(=O)N1CCOCC1	?	–	?	–	·	–
CCOC(=O)CN1C(=O)S/C(=C/c2ccco2)C1=O	–	15	–	–	–	?
Cc1cc(OCC(=O)NCc2ccccn2)c2c(C)c(C)c(=O)oc2c1	?	–	?	–	–	–
CCc1ccc(C2=NN(C(=O)OC)C(O)(C(F)(F)F)C2)cc1 (stereo not drawn)	–	37	–	62	–	–
CC1=CC(C)(C)Nc2ccc(CSc3ccccc3)cc21	·	·	·	·	–	·
CCC(=O)NCCc1c[nH]c2ccccc12	–	–	–	–	–	?
COc1ccc(C(=O)NC(=C(Cl)Cl)S(=O)(=O)c2ccc(C)cc2)cc1	–	22	–	–	–	?
c1ccc2c(CNC3CCCCC3)c[nH]c2c1	·	–	13.1µM	–	–	–
SMILES	Pf growth 48h	Cycloheximide cs	Pf growth 96h	Shiga inhibitor	NS1 function inh	Sm TGR inh
COCCC1CCCCN1C(=O)c1cc(COc2cccc(C(C)=O)c2)on1 (stereo not drawn)	–	34	–	76	–	–
COc1cccc(NC(=O)C2C3CC4OC(=O)C2C4C3)c1 (stereo not drawn)	–	–	–	–	–	–
O=C(/C=C/c1ccco1)NCc1ccccn1	–	–	–	–	–	3.5µM
C/C(=N\Nc1nccnc1Cl)c1ccc(O)c(C)c1	–	28.1	–	·	–	–
NC(=O)CSc1nnc(NC(=O)C23CC4CC(CC(C4)C2)C3)s1	–	36	–	–	–	–
CN(CC(=O)Nc1ccccc1C(F)(F)F)CC(=O)N1CCCCCC1	–	·	–	·	·	–
O=C(Nc1cc(S(=O)(=O)N2CCCCC2)ccc1O)c1ccccc1NS(=O)(=O)c1ccc(F)c(F)c1	–	–	–	–	–	–
COCCNC(=O)C(=O)Nc1ccc(Br)cc1	–	47	?	71	–	–
CC(C)(C)C(C(Oc1ccc(Cl)cc1)n1cncn1)n1nnnc1C(c1cccc(Cl)c1)N1CCCCC1 (stereo not drawn)	1.9µM	–	2.1µM	–	–	–
COc1ccc(CNCCc2c[nH]c3ccccc23)c(OC)c1C	?	–	2.94µM	–	–	–
CCOc1ccc(N(CC)C(=O)c2nn(-c3ccc(OC)cc3)c(=O)c3c2c2ccccc2n3C)cc1	1.47µM	–	?	–	·	–
O=C(OCC(=O)N1CCN(c2ccccc2)CC1)c1cc(Cl)ccc1[N+](=O)[O-]	–	–	12µM	–	–	–
CC(Oc1ccc(Cl)cc1Cl)c1nc(-c2ccc(NC(=O)c3ccncc3)cc2)no1 (stereo not drawn)	15µM	–	9.3µM	–	–	–
Cc1cccc(C)c1NC(=O)CSc1nnc(-c2ccco2)c(-c2ccco2)n1	–	–	–	–	?	1.78µM
CCCN(C(=O)COC(=O)C12CCC(=O)N1c1ccccc1S2)c1c(N)n(Cc2ccccc2)c(=O)[nH]c1=O (stereo not drawn)	–	–	–	–	–	–
Oc1ccccc1Nc1nc(NCc2ccccc2)c2ccccc2n1	0.33µM	–	–	–	–	–
CC1=NC(C)(C)Cc2cc(C)c(C)cc21	–	–	–	–	–	–
COCCC1CCCCN1C(=O)c1cccc(OC2CCN(C3CCCC3)CC2)c1 (stereo not drawn)	–	–	?	–	–	?
Cc1cc(NC(=O)c2ccc([N+](=O)[O-])cc2)n(C)n1	–	–	–	–	–	–
CCN(CC)C(=O)Cn1cc(C(=O)C(=O)NCCCn2ccnc2)c2ccccc21	–	–	–	–	·	–
CCOC(=O)c1cnn2c(C)cc(-c3ccccc3)nc12	–	36.1	?	68.2	–	–
CCN1C(=O)[C@H]2[C@@H](c3ccc(C)cc3)N3C(=O)N(c4ccc(C)cc4)C(=O)[C@@]3(CC)[C@H]2C1=O	–	·	–	·	·	–
COc1ccc2c3c(cccc13)NN=C2C	·	·	·	·	–	·
CC1=C(C(=O)Nc2ccc(F)cc2)C(c2ccc(N(C)C)cc2)NC(=O)N1 (stereo not drawn)	·	·	·	·	·	–
COc1ccc(CN2CCCC(C(=O)c3ccc(Cl)cc3)C2)c(O)c1 (stereo not drawn)	0.83µM	–	–	–	–	–
SMILES	Pf growth 48h	Cycloheximide cs	Pf growth 96h	Shiga inhibitor	NS1 function inh	Sm TGR inh
CCN(CC)CCNC(=O)C(=O)Nc1ccc2c(c1)N(S(=O)(=O)c1cccs1)CCC2	14.7µM	·	?	·	·	–
CC1CCN(C(=O)c2ccc(NS(=O)(=O)c3cccc4cccnc34)cc2)CC1	–	–	?	–	–	–
Cc1c(Cl)c(C(F)(F)F)nn1CC(=O)NCc1ccco1	–	–	?	–	·	–
Cc1c2c(=O)n(-c3nc4ccccc4s3)nc-2cc(O)n1Cc1ccccc1	2.94µM	–	2.94µM	–	–	–
COc1ccc(-n2nc(C(=O)NCC(=O)N3CCC(C(N)=O)CC3)c3ccccc3c2=O)cc1	–	–	?	–	–	–
O=C(NC1CC(=O)N(c2ccc(Cl)cc2)C1)c1cccs1 (stereo not drawn)	·	·	·	·	·	–
O=c1[nH]c(=O)n(-c2ccccc2)c2c1C(C(F)(F)F)(C(F)(F)F)N=C(CCC1CCCCC1)N2	?	–	–	–	–	–
COc1ccc(S(=O)(=O)N/N=C\c2ccc([N+](=O)[O-])o2)c(OC)c1	–	–	10µM	–	–	–
